± gives the standard deviation.
Assays:
Settings in all cases: modulator concentration 10 µM
[1] = test system: RAW-Dual (murine macrophage reporter line); experiment: NF-kB reporter (SEAP) activity fold change vs agonist alone; higher = enhanced NF-kB activity
Summary of the method: (§1)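 RAW-Dual murine macrophage reporter cells were plated at 50 000 per well in 384-well plates, pin-transferred compound to 10 μM final, and pre-incubated for 1 hour at 37 °C before a PRR agonist was added and the cells incubated overnight. NF-κB activity was read from supernatant SEAP with QUANTI-Blue at 620 nm absorbance, and IRF activity from Lucia luciferase with QUANTI-Luc by luminescence. Each signal was expressed as fold change by dividing by the mean agonist-only control on the same plate. Two replicate plates were averaged, with errors obtained by propagation.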

[2] = test system: RAW-Dual (murine macrophage reporter line); experiment: IRF reporter (Lucia luciferase) activity fold change vs agonist alone; higher = enhanced IRF activity
Summary of the method: as §1

[3] = test system: RAW-Dual (murine macrophage reporter line); experiment: viability score (confluency relative to resting cells, overnight) (fraction); higher = more viable, active = viable (0.7 or more)
Summary of the method: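 Compound was added at a final 10 μM to RAW-Dual macrophages in 384-well plates and left overnight. Confluency was imaged with IncuCyte, and two masks were generated in IncuCyte software over all imaged wells. Each viability score is confluency relative to resting cells, and a compound met the cutoff only when both masks were above 70% of resting cells.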

[4] = agonist: CpG ODN 1826 0.5 ug/mL

Row | Compound | NF-kB reporter [1, 4] | NF-kB reporter ([1]; agonist: LPS 0.1 ug/mL) | NF-kB reporter ([1]; agonist: MPLA […]) | IRF reporter ([2]; agonist: 3'3'-cGAMP 10 ug/mL) | IRF reporter ([2]; agonist: LPS 0.1 ug/mL) | IRF reporter ([2]; agonist: MPLA […]) | viability score [3]
1 | CC(C)(C)SCC(O)Cn1c2ccc(Br)cc2c2cc(Br)ccc21 (stereo not given) | 0.767 ± 0.06 | 0.846 ± 0.1 | 0.91 ± 0.098 | 0.844 ± 0.039 | 1.31 ± 0.079 | 1.4 ± 0.12 | 0.999 (active)
2 | O=C(CCCCC(=O)NN=Cc1cccc(O)c1)NN=Cc1cccc(O)c1 | 1.05 ± 0.093 | 1.08 ± 0.081 | 0.935 ± 0.12 | 0.955 ± 0.032 | 1.41 ± 0.15 | 1.16 ± 0.17 | 1 (active)
3 | CCCCCCCC(O)CC(CC1CCCCC1)C(=O)NN (stereo not given) | 0.721 ± 0.056 | 0.912 ± 0.074 | 0.977 ± 0.093 | 0.88 ± 0.062 | 1.19 ± 0.22 | 1.28 ± 0.28 | 1.02 (active)
4 | CC1C(=O)N2CCCc3cc(S(=O)(=O)N4CCN(c5cccc(Cl)c5)CC4)cc1c32 (stereo not given) | 0.755 ± 0.24 | 0.894 ± 0.073 | 0.971 ± 0.052 | 0.598 ± 0.044 | 1.2 ± 0.23 | 1.22 ± 0.37 | 0.996 (active)
5 | CCN(CC)C(=S)SSC(=S)N(CC)CC | 1.2 ± 0.097 | 0.633 ± 0.041 | 2.07 ± 0.22 | 2.71 ± 0.29 | 0.201 ± 0.025 | 0.114 ± 0.018 | 0.461 (inactive)
6 | Cc1ccc(C)c(Cc2cc([N+](=O)[O-])ccc2C)c1 | 0.287 ± 0.023 | 0.436 ± 0.081 | 0.726 ± 0.026 | 1.28 ± 0.081 | 1.01 ± 0.084 | 1.57 ± 0.28 | 0.996 (active)
7 | CN1CCN(C2=NC(=O)C(=Cc3ccc(Cl)cc3Cl)S2)CC1 | 0.833 ± 0.076 | 0.86 ± 0.068 | 1.15 ± 0.099 | 0.956 ± 0.051 | 1.42 ± 0.099 | 1.59 ± 0.18 | 0.999 (active)
8 | O=C(O)c1ccc(-n2nc(-c3ccccc3O)nc2-c2ccccc2O)cc1 | 0.749 ± 0.082 | 0.917 ± 0.1 | 1.11 ± 0.13 | 0.902 ± 0.042 | 1.31 ± 0.14 | 1.49 ± 0.15 | 0.988 (active)
9 | CC[C@@H]1C(=O)N(C)c2cnc(Nc3ccc(C(=O)N[C@H]4CC[C@H](N5CCN(CC6CC6)CC5)CC4)cc3OC)nc2N1C(C)C | 0.553 ± 0.077 | 1.22 ± 0.31 | 4.21 ± 0.23 | 0.0547 ± 0.0068 | 0.0624 ± 0.0084 | 0.138 ± 0.012 | 0.018 (inactive)
10 | CCOC(=O)C1=C(C)NC(C)=C(C(=O)OCC)C1c1ccc(Cl)c(Cl)c1 | 0.693 ± 0.23 | 0.996 ± 0.078 | 0.832 ± 0.079 | 1.05 ± 0.045 | 1.19 ± 0.19 | 1.37 ± 0.29 | 0.998 (active)
11 | CCOc1ccc(C(=O)NCc2cccnc2)cc1Br | 1.23 ± 0.07 | 1.06 ± 0.14 | 1.04 ± 0.036 | 0.911 ± 0.058 | 0.934 ± 0.14 | 1.08 ± 0.26 | 0.999 (active)
12 | COc1ccc(Br)cc1S(=O)(=O)NCc1ccccc1 | 1.23 ± 0.3 | 0.932 ± 0.054 | 1.06 ± 0.11 | 1.18 ± 0.046 | 1.19 ± 0.13 | 1.21 ± 0.16 | 0.928 (active)
13 | COc1ccc(S(=O)(=O)NCc2ccnc(N3CCOCC3)n2)cc1Cl | 1.02 ± 0.052 | 1.02 ± 0.08 | 0.919 ± 0.1 | 1.07 ± 0.06 | 1.07 ± 0.079 | 1.08 ± 0.4 | 1 (active)
14 | CC(C)C1=NN2C(=N)C(=Cc3ccc(-c4ccccc4[N+](=O)[O-])o3)C(=O)N=C2S1 | 0.927 ± 0.078 | 0.953 ± 0.065 | 0.944 ± 0.066 | 0.89 ± 0.043 | 1.48 ± 0.22 | 1.06 ± 0.22 | 1.01 (active)
15 | CN(C)CCC(c1ccc(Br)cc1)c1ccccn1.O=C(O)/C=C\C(=O)O (stereo not given) | 1.07 ± 0.14 | 1.15 ± 0.27 | 0.939 ± 0.052 | 0.71 ± 0.024 | 1.17 ± 0.34 | 0.918 ± 0.086 | 1.01 (active)
16 | O=C(O)C=Cc1ccc(S(=O)(=O)NCc2cccnc2)cc1 | 0.751 ± 0.077 | 0.82 ± 0.049 | 1.02 ± 0.091 | 1.02 ± 0.062 | 1.46 ± 0.098 | 1.72 ± 0.19 | 1.01 (active)
17 | OCCOCCN1CCN(C(c2ccccc2)c2ccc(Cl)cc2)CC1 (stereo not given) [Prestw-133] | 1.07 ± 0.083 | 0.934 ± 0.071 | 1.07 ± 0.11 | 0.763 ± 0.024 | 1 ± 0.14 | 1.01 ± 0.21 | 1.04 (active)
18 | CCc1ccc(OCCSc2nc3ccccc3n2CCO)cc1 | 0.776 ± 0.075 | 1.08 ± 0.07 | 0.927 ± 0.073 | 0.986 ± 0.03 | 1.33 ± 0.15 | 1.13 ± 0.09 | 1.01 (active)

Row | Compound | NF-kB reporter [1, 4] | NF-kB reporter ([1]; agonist: LPS 0.1 ug/mL) | NF-kB reporter ([1]; agonist: MPLA […]) | IRF reporter ([2]; agonist: 3'3'-cGAMP 10 ug/mL) | IRF reporter ([2]; agonist: LPS 0.1 ug/mL) | IRF reporter ([2]; agonist: MPLA […]) | viability score [3]
19 | CNC1CCC(c2ccc(Cl)c(Cl)c2)c2ccccc21.Cl (stereo not given) | 0.571 ± 0.096 | 0.765 ± 0.097 | 1.11 ± 0.25 | 0.52 ± 0.016 | 1.94 ± 0.19 | 2.12 ± 0.33 | 0.661 (inactive)
20 | Nc1ccc(O)c(C(=O)O)c1 | 1.08 ± 0.089 | 0.898 ± 0.12 | 1.04 ± 0.022 | 0.956 ± 0.053 | 0.923 ± 0.084 | 1.03 ± 0.13 | 0.989 (active)
21 | CS(=O)(=O)N(CC(=O)Nc1ccccc1Br)c1ccc(Cl)c(C(F)(F)F)c1 | 0.796 ± 0.13 | 0.971 ± 0.076 | 0.77 ± 0.072 | 1.15 ± 0.055 | 1.13 ± 0.23 | 1.2 ± 0.15 | 0.999 (active)
22 | COc1ccc2c(c1)c(CC(=O)OCC(=O)O)c(C)n2C(=O)c1ccc(Cl)cc1 | 0.844 ± 0.16 | 1.06 ± 0.33 | 0.835 ± 0.053 | 0.938 ± 0.029 | 1.15 ± 0.25 | 1.07 ± 0.11 | 0.985 (active)
23 | CN(C)CCCC1(c2ccc(F)cc2)OCc2cc(C#N)ccc21.O=C(O)C(=O)O (stereo not given) | 1.13 ± 0.21 | 1.12 ± 0.32 | 1.07 ± 0.077 | 0.836 ± 0.047 | 1.28 ± 0.3 | 1.29 ± 0.1 | 0.993 (active)
24 | COc1cc2c(cc1OC)CC(=O)N(CCCN(C)C[C@H]1Cc3cc(OC)c(OC)cc31)CC2.Cl | 0.713 ± 0.056 | 0.855 ± 0.07 | 1.06 ± 0.097 | 0.962 ± 0.05 | 1.41 ± 0.11 | 1.57 ± 0.18 | 1.01 (active)
25 | CC1CCN(C2CC(=O)N(c3ccc(S(=O)(=O)N4CCOCC4)cc3)C2=O)CC1 (stereo not given) | 0.986 ± 0.082 | 1.02 ± 0.065 | 0.843 ± 0.05 | 1.02 ± 0.025 | 1.33 ± 0.096 | 0.995 ± 0.23 | 1 (active)
26 | CC[C@@H]([C@H](C)O)n1ncn(-c2ccc(N3CCN(c4ccc(OC[C@@H]5CO[C@@](Cn6cncn6)(c6ccc(F)cc6F)C5)cc4)CC3)cc2)c1=O | 0.947 ± 0.14 | 0.893 ± 0.068 | 1.07 ± 0.1 | 1.1 ± 0.055 | 1.18 ± 0.091 | 1.36 ± 0.12 | 1.02 (active)
27 | O=c1cc(CO)occ1O | 0.97 ± 0.075 | 0.901 ± 0.076 | 1.06 ± 0.11 | 1.04 ± 0.041 | 1.28 ± 0.12 | 1.33 ± 0.19 | 1.03 (active)
28 | CC(C)(C)NCC(O)COc1cccc2c1C[C@H](O)[C@H](O)C2 (stereo not given in full) | 1.03 ± 0.091 | 0.97 ± 0.051 | 0.971 ± 0.034 | 0.892 ± 0.05 | 0.976 ± 0.032 | 0.961 ± 0.11 | 0.981 (active)
29 | COC(=O)C1=CN(C2CC2)C=C(C(=O)OC)C1c1ccccc1Cl | 1.12 ± 0.1 | 0.722 ± 0.07 | 1.1 ± 0.052 | 0.945 ± 0.11 | 0.905 ± 0.039 | 1.06 ± 0.17 | 1 (active)
30 | COCCNC(=O)C=Cc1ccccc1 | 1.12 ± 0.12 | 0.936 ± 0.085 | 1.05 ± 0.072 | 1.02 ± 0.15 | 0.98 ± 0.055 | 1.03 ± 0.074 | 0.991 (active)
31 | O=C(Cc1ccc(Cl)cc1)Nc1ccc2oc(-c3c(F)c(F)c(F)c(F)c3F)nc2c1 | 0.931 ± 0.097 | 0.882 ± 0.12 | 0.696 ± 0.059 | 0.698 ± 0.028 | 1.32 ± 0.12 | 1.07 ± 0.11 | 1.01 (active)
32 | CC1CC(=O)C2=C(C1)OC(N)=C(C#N)C2c1ccc(F)cc1 (stereo not given) | 0.894 ± 0.09 | 1.01 ± 0.1 | 0.935 ± 0.066 | 0.874 ± 0.053 | 1.08 ± 0.077 | 1.13 ± 0.2 | 0.982 (active)
33 | O=S(=O)(c1cccc2ccccc12)n1cnc2ccccc21 | 1.1 ± 0.084 | 1.06 ± 0.11 | 0.998 ± 0.1 | 0.944 ± 0.089 | 1.26 ± 0.25 | 1.33 ± 0.26 | 1.01 (active)
34 | Cc1cc(I)cc2c1NC(c1cccc([N+](=O)[O-])c1)C1CC=CC21 (stereo not given) | 0.921 ± 0.079 | 0.795 ± 0.058 | 0.867 ± 0.089 | 0.497 ± 0.039 | 1.17 ± 0.23 | 1.13 ± 0.25 | 1.02 (active)
35 | CS(=O)(=O)N1CCN(Cc2cc3nc(-c4cccc5[nH]ncc45)nc(N4CCOCC4)c3s2)CC1 | 0.179 ± 0.029 | 2.63 ± 0.34 | 2.94 ± 0.17 | 0.151 ± 0.0092 | 1.4 ± 0.24 | 1.33 ± 0.17 | 0.888 (active)
